Compound activity (PubChem)
Only some compounds are listed: those with a hit (about 27% of all), similar ones and a draw of the others.
Cav3 T inh – inhibitors of human Cav3.2 T-type calcium channel; Cav3.2-expressing cells, Fluo-4 calcium fluorescence FDSS; hits give low values; B-score at 10 µM; hit rate 4% among 100,000;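 active = single-dose well whose peak fluorescence ratio is a statistical outlier from its plate by either plate-standardised score or position-corrected B-score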
CYP2C9 inhib – human CYP2C9 inhibition; P11712; CYP2C9 Supersomes, luciferin-H conversion, luminescence; inhibition, % at 5 µM; hit rate 20% among 96,000;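 active = blocking of liver enzyme CYP2C9 beyond about 50% at 5 µM, limit read from the data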
CYP2C19 inhib – human CYP2C19 inhibition | CYP2C19 Supersomes, luciferin-H EGE luminescence, 30 min | inhibition, % at 5 µM | hit rate 21% among 96,000 | P33261;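 active = CYP2C19 inhibition above a set limit at 5 µM in the primary screen, cut at about 50% in these data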
Target sequence (P33261 whole entry, looked up): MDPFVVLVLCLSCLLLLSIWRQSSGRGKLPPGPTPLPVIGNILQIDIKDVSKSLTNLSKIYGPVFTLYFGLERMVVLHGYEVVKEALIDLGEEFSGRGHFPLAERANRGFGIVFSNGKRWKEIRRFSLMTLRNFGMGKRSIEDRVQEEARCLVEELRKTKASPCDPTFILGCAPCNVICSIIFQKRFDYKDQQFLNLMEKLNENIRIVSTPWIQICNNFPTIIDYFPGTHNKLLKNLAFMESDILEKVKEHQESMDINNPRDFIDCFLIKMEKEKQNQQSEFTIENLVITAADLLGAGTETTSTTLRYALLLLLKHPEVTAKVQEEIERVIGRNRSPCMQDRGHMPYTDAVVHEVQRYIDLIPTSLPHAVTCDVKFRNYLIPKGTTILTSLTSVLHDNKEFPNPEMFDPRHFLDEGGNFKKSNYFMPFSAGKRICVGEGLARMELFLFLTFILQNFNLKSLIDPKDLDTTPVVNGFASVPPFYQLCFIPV
CYP2C9 activ – CYP2C9 (human) activation. P11712. hit rate 1.4% among 96,000. recombinant CYP2C9, luciferin-H conversion, luminescence; hits give high values; factor 1 = untreated enzyme, 0 = blocked. activation factor at 5 µM;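 active = activation factor of 2 or more for CYP2C9 at a 5 µM dose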
CYP2C19 activ – cytochrome P450 2C19 (human) activation | P33261 | recombinant CYP2C19, luciferin-H EGE luminescence; hits give high values; 0 = fully inhibited enzyme, 1 = untreated enzyme | activation factor at 5 µM | 96,000 tested, under 10 active | AID 1025;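 active = activation factor of at least 2 at 5 µM in the primary screen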
Numbers stand for hits; n = inactive; x = not tested or not shown.

SMILES	Cav3 T inh	CYP2C9 inhib	CYP2C19 inhib	CYP2C9 activ	CYP2C19 activ
O=C(Nc1ncnc2c1CCC2)C12CC3CC(CC(C3)C1)C2	n	n	n	n	n
COc1ccc(-n2c(=O)c3ccccc3n(CC(=O)NC3CCCC3)c2=O)cc1	x	n	n	n	n
O=C(Nc1cccc2nsnc12)c1ccc(-c2ccc(Br)cc2)o1	x	n	n	n	n
COc1ccc(OC)c2[nH]c(=O)c(CCNS(=O)(=O)c3ccccc3)cc12	x	n	n	n	n
Cc1nc2ccc(NC(=O)c3ccc(F)c(S(=O)(=O)N4CCOCC4)c3)cc2s1	x	n	n	n	n
Cc1nn(Cc2ccccc2)c2sc(C(=O)NCc3cccnc3)cc12	x	82.0	62.2	n	n
O=C(CCSCCc1ccccn1)Nc1ccc(Cl)cn1	n	n	n	n	n
COc1ccc(C(CNC(=O)COc2ccccc2C#N)N2CCOCC2)cc1 (stereo not given)	n	60	n	n	n
C=CCNC(=O)C(C)Sc1ccc(Cl)cc1 (stereo not given)	n	n	70	n	n
COc1ccccc1N1CCN(C(=O)C(Cc2ccccc2)NC(=O)C2CCCCC2)CC1 (stereo not given)	n	87	99	n	n
COc1ccc(C(C(=O)NC2CCCCC2)N(Cc2cccs2)C(=O)Cc2c[nH]c3ccccc23)cc1 (stereo not given)	-6.4	68	n	n	n
OCC1OC(n2nnc3ccccc32)C(O)C(O)C1O (stereo not given)	n	n	n	n	n
CCCc1cc(N2CCN(c3ccccn3)CC2)n2nc(C)c(-c3ccccc3)c2n1	n	53.6	n	n	n
CC1=Nn2c(nc(-c3ccccc3)c2-c2ccccc2)NC(=O)C1Br (stereo not given)	n	n	n	n	n
O=S(=O)(Cc1nc2ccccc2s1)c1ccccc1	n	n	n	2.3	n
COc1ccc(CCNC(=O)CSc2nc(O)c(C(C)C)c(=O)[nH]2)cc1OC	n	x	x	x	x
O=C(NCCc1ccccc1)C(=O)NCC1(c2ccccc2)CCCC1	n	n	n	n	n
COc1cc(S(=O)(=O)N2CCN(Cc3ccccc3)CC2)ccc1Br	n	n	n	n	n
Nc1ccccc1-c1nnn(CC(=O)N2CCCc3ccccc32)n1	n	x	x	x	x
CC(C)(C)C(=O)[C@@H]1[C@@H]2C(=O)N(c3ccc4c(c3)OCCO4)C(=O)[C@@H]2C2c3ccccc3C=CN21 (stereo not given in full)	n	57	57	n	n
O=C(CSc1nnc(CNc2ccc(F)cc2)n1Cc1ccccc1)N1CCOCC1	n	n	n	n	n
O=C(CSc1nnc(-c2ccco2)n1CC1CCCO1)N1CCCCC1 (stereo not given)	n	n	52.1	n	n
O=C(CSc1nc2ccccc2[nH]1)c1ccc(Cl)s1	n	92	98	n	n
COC(=O)c1ccc(COC(=O)C23CC4CC(CC(O)(C4)C2)C3)o1	n	n	n	n	n
COCCn1nnnc1C(c1ccc2ncccc2c1)N1CCN(c2ccccc2F)CC1 (stereo not given)	n	n	n	n	n
SMILES	Cav3 T inh	CYP2C9 inhib	CYP2C19 inhib	CYP2C9 activ	CYP2C19 activ
COc1ccccc1N(CC(=O)NC1CCCC1)C(=O)CCC(=O)Nc1cc(C)on1	n	65	63	n	n
COc1ccc(C(=O)NC(=S)N(Cc2ccccc2)Cc2ccccc2)cc1	n	n	n	n	n
O=C(CCCc1c[nH]c2ccccc12)N1CCN(c2ccc(N3CCOCC3)nn2)CC1	x	n	58	n	n
N#Cc1cn(Cc2ccccc2)c2ccccc12	n	83.8	90.6	n	n
CC(C)Cn1c(=O)c2c(nc3n2CCCN3CCc2ccccc2)n(C)c1=O	n	93	85	n	n
O=C(C1CC1)N1CCc2cc(S(=O)(=O)N(CCO)Cc3ccccc3)ccc21	n	x	x	x	x
CC(=O)c1ccc(NCC(=O)N2CCN(c3ccccc3)CC2)cc1	x	n	58	n	n
Cc1ccc(NC(=O)Nc2ccccc2C(=O)NCc2ccccc2)cc1	n	n	n	n	n
CN(C)CCCN1c2ccccc2Sc2ccccc21	n	x	x	x	x
O=c1[nH]c(=O)n(Cc2ccco2)c2c1C(C(F)(F)F)(C(F)(F)F)N=C(Cc1ccccc1)N2	n	76	n	n	n
O=C(Nc1cccc2c1[nH]c1ccccc12)C(F)(F)F	n	x	x	x	x
CC(=C1C(=O)c2ccccc2C1=O)N1CCC(C(N)=O)(N2CCCCC2)CC1	n	n	n	n	n
Cc1ccc(-c2noc(CN(C(=O)CCN3C(=O)c4ccccc4C3=O)C(C)C)n2)cc1	n	n	n	n	n
[O-][n+]1c2ccc3nonc3c2nn1-c1ccccc1Cl	x	n	n	n	n
COc1ccc(S(=O)(=O)Nc2cc3c(C(C)=O)c(C)oc3c3ccccc23)cc1	n	84	93	n	n
O=C(CSCc1cccc(Br)c1)N/N=C/c1ccc2c(c1)OCO2	-5.4	55	n	n	n
COc1ccc(C)cc1NC(=O)CN(c1ccccc1F)S(C)(=O)=O	x	52	n	n	n
O=C(NC1CCCCC1)N1CCSC1=Nc1ccccc1	-4	n	n	n	n
O=C(CSc1nnc(-c2ccccn2)n1Cc1ccccc1)Nc1ccc2c(c1)OCO2	n	n	n	n	n
Cc1ccc(C2Nc3ccccc3C(=O)N2Cc2ccco2)cc1 (stereo not given)	n	86.2	n	n	n
Cc1ccc(C2CCN(C(=O)Nc3ccccc3)C2)cc1 (stereo not given)	n	n	60	n	n
CCC(C)N=CC1=C(O)CC(c2ccccc2)CC1=O (stereo not given)	n	n	52	n	n
Fc1ccc(C(c2nnnn2Cc2ccccc2)N2CCSCC2)cc1 (stereo not given)	n	n	n	n	n
COc1ccc(C)cc1S(=O)(=O)N(CC(=O)N1CCOCC1)Cc1ccccc1	n	n	66.1	n	n
COc1ccccc1CNC(=O)C1CC2Cn3c(nc4cc(Cl)c(Cl)cc43)C2N1C (stereo not given)	n	x	x	x	x
SMILES	Cav3 T inh	CYP2C9 inhib	CYP2C19 inhib	CYP2C9 activ	CYP2C19 activ
O=C(NCCc1ccccc1)c1ccccc1NS(=O)(=O)N1CCCC1	n	86	89	n	n
CCOC(=O)CC(=O)CSc1ccc2nnc(-c3ccc(C)cc3)n2n1	n	55	n	n	n
Cc1noc(C)c1CN1C(=O)NC(Cc2ccccc2)(Cc2ccccc2)C1=O	n	n	n	n	n
CCOc1cc(C2C(C(=O)OC)=C(C)N=C3SC(C)C(=O)N32)ccc1OC(C)=O (stereo not given)	n	59	64	n	n
O=C(Nc1ccc(NC(=O)c2ccco2)cc1)c1cnccn1	n	n	n	n	n
Cc1noc(C)c1CSc1nnc(-c2cc(Cl)ccc2Cl)n1N	x	n	n	n	n
CCOC(=O)c1c(C)n(C)c2ccc(OCC(O)Cn3c(C)nc4ccccc43)cc12 (stereo not given)	n	70	n	n	n
Cn1nnnc1SCC(=O)Nc1ccccc1-c1ccccc1	n	n	n	n	n
CCc1ccc(C(C)NC(=O)Cn2cnc3c(=O)n(C)c(=O)n(C)c32)cc1 (stereo not given)	n	x	x	x	x
N#Cc1cccc(NC(=O)CCn2ccnc2)c1	n	87.0	95.4	n	n
